Screening results: PubChem, National Center for Advancing Translational Sciences (NCATS)
Sm TGR block: inhibitors of Schistosoma mansoni thioredoxin glutathione reductase; Q962Y6; purified TGR, DTNB reduction, TNB absorbance 405 nm; Potency, µM (highest dose often 114 µM), for inactives: at the highest dose activity change, negative = inhibition, usual class: inhibitors; hit rate 3% among 360,000; note: nearly all actives have a fitted effect of over 60% in size
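Kinetic colorimetric format: TGR-catalysed, NADPH-driven DTNB reduction monitored via TNB absorbance. Enzyme dispensed at 20 nM; compound exposure 15 min at room temperature before reaction start.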
RE007 growth inh: less growth of the S. pombe RE007 Vpr strain; S. pombe RE007 Vpr strain, BacTiter-Glo ATP luminescence, 24 h; Potency, µM (top dose mostly 92.2 µM), for inactives: at the top dose activity change, negative = less growth, most hits filed as inhibitors; hit rate 0.21% among 360,000; AID 651644; active = well fitted falling curve with a large enough effect; inconclusive = small, poorly fitted or top-dose-only effect; inactive = no such curve, though single readings can be large or run the other way; note: nearly all actives have a fitted effect of over 50% in size
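Fission yeast RE007 carrying one integrated HIV-1 vpr copy, seeded at OD 0.01 in PMG+AL medium with 23 nL pinned compound. Grown 24 h at 30 degrees; viability read by BacTiter-Glo luminescence after 5 min.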
LmPK inhibitor: inhibitors of Leishmania mexicana pyruvate kinase; Q27686; hit rate 0.37% among 290,000; Potency, µM (doses to about 57.5 µM), inactives show at the highest dose activity change, negative = inhibition, usual class: inhibitors; purified LmPK, Kinase-Glo ATP luminescence, 1 h
Target sequence (Q27686 whole entry, looked up): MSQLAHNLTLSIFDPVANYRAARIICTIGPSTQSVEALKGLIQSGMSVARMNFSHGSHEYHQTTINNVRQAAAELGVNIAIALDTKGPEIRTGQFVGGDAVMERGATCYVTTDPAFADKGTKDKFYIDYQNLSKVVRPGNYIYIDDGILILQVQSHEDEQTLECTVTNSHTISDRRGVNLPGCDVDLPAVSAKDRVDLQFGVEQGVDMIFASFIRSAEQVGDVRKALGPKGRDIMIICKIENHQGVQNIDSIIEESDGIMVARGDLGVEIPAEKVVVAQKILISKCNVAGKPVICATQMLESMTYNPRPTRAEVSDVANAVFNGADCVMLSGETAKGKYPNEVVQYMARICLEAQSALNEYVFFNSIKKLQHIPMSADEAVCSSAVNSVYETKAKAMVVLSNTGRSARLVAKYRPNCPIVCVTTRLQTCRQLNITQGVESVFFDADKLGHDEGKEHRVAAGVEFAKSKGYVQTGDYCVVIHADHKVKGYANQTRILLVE
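Purified LmPK (0.1 nM) converted ADP (0.1 mM) to ATP with PEP (0.5 mM) in imidazole buffer pH 7.2 with KCl and MgCl2, 1 h at room temperature. ATP was read by Kinase-Glo luminescence; data normalized to uninhibited and no-enzyme controls.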
AMA1-RON2 inh: AMA1-RON2 (P. falciparum) interaction inhibition; Potency, µM (highest dose often 58.2 µM), for inactives: at the top dose activity change, negative = inhibition, most hits filed as inhibitors; AlphaScreen AMA1-biotinylated RON2 peptide binding; hit rate 0.2% among 360,000;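 note: 0% = vehicle wells and -100% = peptide control; nearly all actives have a fitted effect of over 45% in size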
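AMA1 (3D7) with his tag at 25 nM final met compounds first, then biotinylated RON2 peptide at 25 nM; detection used donor plus acceptor beads, 10 µg/mL apiece, read by AlphaScreen after 30 min at room temperature.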
Tb PYK inh: T. brucei pyruvate kinase inhibition; Potency, µM (top dose mostly 76.8 µM), for inactives: at the top dose activity, negative = inhibition, most hits filed as inhibitors; hit rate 0.12% among 410,000; Q57TT1; TbPYK enzyme, Kinase-Glo Plus ATP luminescence, 45 min; AID 624173; note: nearly all actives have a fitted effect of over 50% in size
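Luminescence from Kinase-Glo Plus, added after a 45-minute room-temperature reaction, served as the end-point read-out. The enzyme and substrate were preincubated with compound before ADP (130 uM final) initiated turnover. Concentration-effect curves came from normalized qHTS data.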
Numbers without * were called inactive; [ ] = another dose, or the depositor's remark. Sampled rows, rich in hits. Any-hit rate of the full collection: about 3.2%. Unless noted, calls come from the whole dose curve; as a rule, active = well fitted curve in the direction sought with a large enough effect; inconclusive = small, poorly fitted or top-dose-only effect, or another doubt; inactive = no such curve, though single readings can be large; an effect the other way counts as inactive or inconclusive. Unless noted, % is set by controls: 0 for no effect and ±100 for the full control effect; potency is the fitted concentration of half-maximal effect.

For O=C(NCC(c1ccco1)S(=O)(=O)c1cccs1)c1ccc(F)c(F)c1 (stereo not drawn) the results were Sm TGR block 16µM* and Tb PYK inh -7%.
Screening CC1(C)CC(=O)c2cc(-c3nc(-c4ccccc4)cs3)c(=O)[nH]c2C1 returned Sm TGR block 0% and Tb PYK inh -2%.
Screening CC(=O)OCC1=C(C(=O)O)N2C(=O)[C@@H](NC(=O)CSc3ccncc3)[C@H]2SC1 returned Sm TGR block 45µM*, RE007 growth inh 0%, AMA1-RON2 inh 43% and Tb PYK inh -7%.
Screening N#CC12COC3(CCCCC3C1(C#N)C#N)OC2=N (stereo not drawn) returned Sm TGR block 18µM*, RE007 growth inh -4%, LmPK inhibitor 9%, AMA1-RON2 inh -4% and Tb PYK inh -3%.
Screening COCCCn1c(CCC(=O)O)ccc1-c1cccs1 returned Sm TGR block 8.9µM*, RE007 growth inh 2%, LmPK inhibitor 0%, AMA1-RON2 inh -8% and Tb PYK inh -10%.
For Cc1cccc(S(=O)Cc2ccc(C(=O)NC3CCCCCC3)o2)c1 (stereo not drawn) the results were Sm TGR block -27% and Tb PYK inh 0%.
Screening Cc1cccc(C)c1NC(=O)CSc1nnc(-c2ccncc2)n1Cc1ccco1 returned Sm TGR block 8%[11.4 µM], RE007 growth inh 12%, LmPK inhibitor 2%, AMA1-RON2 inh 2% and Tb PYK inh 2%.
Screening CO/N=C/C(c1ccc(Cl)nc1)S(=O)(=O)c1ccccc1 (stereo not drawn) returned Sm TGR block 22µM*, RE007 growth inh 1%, LmPK inhibitor -5%, AMA1-RON2 inh 7% and Tb PYK inh -5%.
CCOC(=O)C1CCCN(C(c2ccccn2)c2c(C)[nH]c3ccccc23)C1 (stereo not drawn) was read as Sm TGR block 0.32µM*, RE007 growth inh inconclusive, LmPK inhibitor 14%, AMA1-RON2 inh -3% and Tb PYK inh 0%.
Screening CCc1nnc(N/N=C/c2ccc(O)c(OC)c2)n1N returned Sm TGR block -20%, RE007 growth inh -5%, LmPK inhibitor 11%, AMA1-RON2 inh 4% and Tb PYK inh 0%.
`COc1ccc(N=C2S/C(=C\c3cc(C)n(C)c3C)C(=O)N2CC(C)C)cc1` gave Sm TGR block -54%, RE007 growth inh 12%, LmPK inhibitor 2%, AMA1-RON2 inh 3% and Tb PYK inh -9%.
CN(C)c1ccc(NC(=O)Cn2cc(S(=O)(=O)Cc3ccccc3Cl)c3ccccc32)cc1 was read as Sm TGR block -11% and Tb PYK inh -10%.
`Oc1ccc(Cl)cc1C1=NNC(c2cccs2)C1` (stereo not drawn) gave Sm TGR block 18µM*, RE007 growth inh -18%, LmPK inhibitor 0%, AMA1-RON2 inh 82% and Tb PYK inh -25%.
Screening O=C1c2cc(O)c(O)cc2OC(c2ccc(O)c(O)c2)C1O (stereo not drawn) returned RE007 growth inh -17%, AMA1-RON2 inh -3% and Tb PYK inh -19%.
Cc1cc(O)c(C(c2ccccc2)N2CCC(C)CC2)c(=O)n1Cc1ccco1 (stereo not drawn) was read as Sm TGR block 28µM* and Tb PYK inh 6%.
COc1ccc2c(c1)CCc1c(C(=O)NCc3cccnc3)noc1-2 was read as Sm TGR block 28µM*, RE007 growth inh 2%, LmPK inhibitor 3%, AMA1-RON2 inh -4% and Tb PYK inh -2%.
`Cc1ccc(C)c(N2CCN(C(=O)c3ccc(CS(=O)(=O)c4ccccc4C)o3)CC2)c1` gave Sm TGR block 25µM*, RE007 growth inh -12%, LmPK inhibitor 2%, AMA1-RON2 inh -18% and Tb PYK inh 1%.
`Cc1ccc(NC(=O)c2cccc3c(=O)c4c([nH]c23)CCCC4)c(C)c1` gave Sm TGR block 4% and Tb PYK inh 0%.
For Cc1ccc(-c2nc(S(=O)(=O)c3ccc(C)cc3)c(N3CCCCC3)o2)cc1 the results were Sm TGR block 8.9µM* and Tb PYK inh -7%.
